Screens: PubChem BioAssay, National Center for Advancing Translational Sciences (NCATS)
Most compounds without a hit are left out; they make up all but 11% or so of the library.
ALDH1A1 block: qHTS Assay for Inhibitors of Aldehyde Dehydrogenase 1 (ALDH1A1); Potency, µM (highest dose often 75.3 µM), hits mostly inhibitors; actives 7.3% (n = 220,000); Aldehyde dehydrogenase 1A1 (Homo sapiens), P00352; AID 1030, 2008; Purified ALDH1A1, NADH fluorescence, propionaldehyde substrate; active = well fitted inhibition curve with a large enough effect, not every such curve was filed as active; inconclusive = small, poorly fitted or top-dose-only effect, or another doubt; inactive = no such curve, though single readings can be large or run the other way
Target sequence (P00352 whole entry, looked up): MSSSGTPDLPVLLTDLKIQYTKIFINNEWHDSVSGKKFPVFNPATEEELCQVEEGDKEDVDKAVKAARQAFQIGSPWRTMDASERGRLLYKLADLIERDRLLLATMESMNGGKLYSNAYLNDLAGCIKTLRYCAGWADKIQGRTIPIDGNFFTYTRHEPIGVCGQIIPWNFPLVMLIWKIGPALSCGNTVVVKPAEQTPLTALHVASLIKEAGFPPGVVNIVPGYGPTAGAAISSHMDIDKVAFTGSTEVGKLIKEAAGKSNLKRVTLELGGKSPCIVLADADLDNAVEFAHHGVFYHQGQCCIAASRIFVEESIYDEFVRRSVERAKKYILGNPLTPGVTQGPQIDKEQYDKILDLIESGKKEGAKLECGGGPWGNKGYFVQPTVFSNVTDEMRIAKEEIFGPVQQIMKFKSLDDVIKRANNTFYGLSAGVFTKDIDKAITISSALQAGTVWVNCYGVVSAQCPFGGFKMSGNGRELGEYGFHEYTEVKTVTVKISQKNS
GoLoco inh red: qHTS Assay for Inhibitors of RGS12 GoLoco Motif Activity (Red Fluorophore) | Potency, µM (top dose mostly 61.6 µM), most hits filed as inhibitors | Gai1:RGS12 GoLoco peptide FP, rhodamine, 10 min | Guanine nucleotide-binding protein G(i) subunit alpha-1 (Homo sapiens), P63096 | AID 880, 2007 | actives 0.44% (n = 230,000); active = well fitted inhibition curve with a large enough effect, not every such curve was filed as active; inactive = no such curve, though single readings can be large or run the other way; note: nearly all actives have a fitted effect of over 30% in size
HTT aggregate: qHTS Multiplex Assay to Identify Dual Action Probes in a Cell Model of Huntington: Aggregate Formation (GFP); Potency, µM (doses to about 46.1 µM), most hits filed as inhibitors; actives 1.1% (n = 220,000); AID 1688, 2009; PC12 HttQ103-GFP aggregates, Acumen cytometry, 40 h; note: nearly all actives have a fitted effect of over 60% in size
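Steps: seed 1500 PC12 HTTQ103-GFP cells/well; add tebufenozide, 100 nM final; add compound titration; add ATPLite reagent; quantify GFP aggregates by laser scanning cytometry.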
HTT cytoprotect: qHTS Multiplex Assay to Identify Dual Action Probes in a Cell Model of Huntington: Cytoprotection (ATP); PC12 HTT-Q103 induced, cytoprotection, ATP luminescence, 40 h; Potency, µM (highest dose often 56.4 µM), most hits filed as activators; actives 0.14% (n = 230,000); AID 1471, 2008; note: nearly all actives have a fitted effect of over 45% in size
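Quantitative HTS on tebufenozide-induced (100 nM) PC12 cells expressing HTTQ103 exon 1–GFP; compounds tested as a concentration series; survival measured via cellular ATP.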
HPGD inh: qHTS Assay for Inhibitors of HPGD (15-Hydroxyprostaglandin Dehydrogenase) | purified HPGD, NADH fluorescence kinetic, PGE2 substrate | Potency, µM, most hits filed as inhibitors | actives 4.3% (n = 150,000) | AID 894, 2007; active = well fitted inhibition curve with a large enough effect, not every such curve was filed as active; inconclusive = small, poorly fitted or top-dose-only effect, or another doubt; inactive = no such curve, though single readings can be large or run the other way
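20 nM HPGD preincubated 15 min at room temperature with compound in 50 mM Tris-HCl pH 8, 0.01% Tween 20. Started with 1 mM NAD+ and 30 uM prostaglandin E2; NADH fluorescence (360/450 nm) read 5 times over 30-s intervals, last minus first.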
PNC inhibitor: High Content Assay for Compounds that inhibit the Assembly of the Perinucleolar Compartment; PC3M PTB-GFP, PNC prevalence imaging, 16 h; stronger effect = lower value; activity change (PNC), negative = inhibition, % at 10 µM; actives 3.1% (n = 140,000);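 active = readout at or below -70, meaning at least 70% loss of cells showing the perinucleolar compartment, a nuclear body marking cancer cells; inconclusive = readout between -30 and a set limit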
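Compounds are pinned in duplicate onto adhered PC3M cells stably expressing GFP-tagged PTB and incubated 16 h at 37 C. Cells are then fixed, nuclei stained with Hoechst, and PNC-positive cells counted.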
Of the large screens only hits and unclear results are named; the others gave an inactive call. Unless noted, calls come from the whole dose curve; as a rule, active = well fitted curve in the direction sought with a large enough effect; inconclusive = small, poorly fitted or top-dose-only effect, or another doubt; inactive = no such curve, though single readings can be large; an effect the other way counts as inactive or inconclusive.

Cc1cc(C)n(CC(=O)N2c3ccccc3Sc3ccc(C(F)(F)F)cc32)n1	PNC inhibitor -113 (no result: HTT cytoprotect)
Cc1cccc(C(=O)NC2CC3CCCC(C2)N3C(=O)NC2CCCCC2)c1 (stereo not given)	PNC inhibitor inconclusive
CC(/C=C/C=C(C)/C=C/C(=O)O)=C\C=C\C=C(C)\C=C\C=C(C)\C=C\C(=O)O	ALDH1A1 block 31.6µM (no result: HTT aggregate, PNC inhibitor)
Cc1ccc(S(=O)(=O)/N=C2/NC(=O)/C(=C/c3ccc(Br)o3)S2)cc1	HPGD inh 14µM, PNC inhibitor inconclusive
Cc1ccc2nc(NC(=O)CN3CCOCC3)sc2c1	HTT aggregate 3.2µM
N#Cc1ccc(CN2CC3(CCN(C(=O)c4cc(C(F)(F)F)cc(C(F)(F)F)c4)CC3)C2)cc1	none (no result: HTT aggregate, PNC inhibitor)
CCN(CC(=O)Nc1c(F)cccc1F)C(=O)CCc1ccc(OC)cc1	ALDH1A1 block 14.1µM (no result: HPGD inh, PNC inhibitor)
CSc1nnc(-c2ccccc2N=Cc2c(C)[nH]n(-c3ccc4ccccc4c3)c2=O)c(=O)[nH]1	ALDH1A1 block inconclusive, HPGD inh 18µM
CNC(=S)NC(CC(=O)OC)c1ccc2c(c1)OCO2 (stereo not given)	none (no result: HPGD inh, PNC inhibitor)
COC(=O)[C@@H]1C=C[C@H](C)[C@H](CCOc2ccccc2)O1	none (no result: HTT aggregate, PNC inhibitor)
CO/N=C(/C(=O)N[C@@H]1C(=O)N2C(C(=O)O)=C(CSC(=O)c3ccco3)CSC12)c1csc(N)n1 (stereo not given in full)	none (no result: ALDH1A1 block, GoLoco inh red, HPGD inh, PNC inhibitor)
O=C(/C=C/c1ccc(O)cc1)c1c(O)cc(O)cc1O	none (no result: PNC inhibitor)
Cc1nn(-c2ccccc2)c(Cl)c1/C=N/NC(=O)C1COc2ccccc2O1 (stereo not given)	ALDH1A1 block 2.8µM
Cn1c(=O)[nH]c(=O)c2c1nc(CN1CCN(c3ccc(F)cc3)CC1)n2CCCc1ccccc1	none
CCn1c2ccccc2c2nnc(NCCCO)nc21	none (no result: HTT aggregate, PNC inhibitor)
N[C@@]1(C(=O)O)CCC[C@@H]1C(=O)O	none (no result: HTT aggregate, PNC inhibitor)
COc1ccc(-c2nc(-c3ccccc3)oc2Nc2ccccc2C)cc1	HTT cytoprotect inconclusive (no result: HTT aggregate, PNC inhibitor)
Cc1cccc(-n2c(C)cc(C(=O)NC3CCCCC3)c2C)c1	HPGD inh 0.71µM, PNC inhibitor inconclusive
Cc1ccc(S(=O)(=O)N=Nc2c(O)[nH]c3cc(O)c(C(=O)O)cc23)cc1	none (no result: HTT aggregate, PNC inhibitor)
FC(F)(F)c1cnc(NNC(=S)Nc2ccccc2Cl)c(Cl)c1	ALDH1A1 block 1.5µM, HTT aggregate 22µM (no result: GoLoco inh red, HPGD inh)
CC(=O)NCc1ccc(C(=O)CCl)cc1	ALDH1A1 block 0.35µM (no result: HPGD inh, PNC inhibitor)
O=C1C(Cl)=C(Nc2ccc(S(=O)(=O)Nc3ccccn3)cc2)C(=O)c2ccccc21	ALDH1A1 block 0.631µM, HPGD inh 2.82µM (no result: HTT aggregate, PNC inhibitor)
CCN(C(=O)CCc1nc(-c2ccccc2F)no1)c1cc(OC)ccc1OC	ALDH1A1 block inconclusive, HPGD inh 22.4µM
O=C(CCc1ccc(O)cc1)c1c(O)cc(O)cc1O	HPGD inh 35.5µM (no result: PNC inhibitor)
N#CC1=C(SCC(=O)NCc2ccccc2)NC(=O)CC1c1ccco1 (stereo not given)	ALDH1A1 block 8.9µM
O=C(O)CSC1CC(=O)N(c2cccc(Cl)c2)C1=O (stereo not given)	ALDH1A1 block 10µM, PNC inhibitor inconclusive
CCc1ccc(C2CC(=O)N(c3ccc(F)cc3)C3=C2C(=O)OC3)cc1 (stereo not given)	ALDH1A1 block inconclusive (no result: HPGD inh, PNC inhibitor)
CCOc1ccccc1NC(=O)CN(c1ccc(OC)cc1)S(=O)(=O)c1c(C)noc1C	PNC inhibitor -97.3
O=C(c1ccccc1)c1c[nH]cc1-c1ccccc1	ALDH1A1 block inconclusive, PNC inhibitor -100
Cc1cc(S(=O)(=O)N2CCCC2)c(C)s1	ALDH1A1 block 7.94µM, PNC inhibitor inconclusive (no result: GoLoco inh red, HPGD inh)
N#CCN1C(=O)C2CCCN2c2ccc(S(=O)(=O)N3CCOCC3)cc21 (stereo not given)	ALDH1A1 block 10µM (no result: HPGD inh, PNC inhibitor)
CCS(=O)(=O)n1nc(-c2ccc(Cl)cc2)nc1SC	ALDH1A1 block inconclusive, HPGD inh 12.6µM
CN(C)c1ccc(C2C3C(=O)NC(=O)C3ON2c2ccc(Cl)cc2)cc1 (stereo not given)	ALDH1A1 block 25.1µM, PNC inhibitor inconclusive
CCc1cccc2c(C(=O)CSc3nncn3-c3ccccc3OC)c[nH]c12	none
